± gives the standard deviation of the averaged measurements.
Assays:
Assay in all cases: relative enzymatic activity vs untreated control (fraction); higher = less inhibition
Conditions in all cases: 100 µM; incubation time: 2 h at 37 C
DNA gyrase = test system: DNA gyrase
Description: (§1)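 In vitro enzymatic inhibition assays (ProFoldin kits) for 12 purified essential E. coli enzymes or complexes, each treated with 218 active antibacterial compounds at 100 µM for 2 h at 37°C. Read-outs were fluorescence or absorbance (phosphate detection, dye binding), converted to activity via standard curves and expressed relative to untreated DMSO controls.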

DNA helicase = DNA helicase (UniProt P0ACB1)
Description: as §1

DNA ligase = DNA ligase (UniProt B1XA82)
Description: as §1

DNA polymerase = DNA polymerase (UniProt P10443)
Description: as §1

DNA primase = DNA primase (UniProt P0ABS7)
Description: as §1

GlmU = GlmU (UniProt A7ZTU1)
Description: as §1

Guanlyate kinase = Guanlyate kinase (UniProt Q0TBG1)
Description: as §1

MurA = MurA (UniProt Q3YX52)
Description: as §1

MurD = target: T1, MurD (UniProt P14900)
T1 sequence (whole entry): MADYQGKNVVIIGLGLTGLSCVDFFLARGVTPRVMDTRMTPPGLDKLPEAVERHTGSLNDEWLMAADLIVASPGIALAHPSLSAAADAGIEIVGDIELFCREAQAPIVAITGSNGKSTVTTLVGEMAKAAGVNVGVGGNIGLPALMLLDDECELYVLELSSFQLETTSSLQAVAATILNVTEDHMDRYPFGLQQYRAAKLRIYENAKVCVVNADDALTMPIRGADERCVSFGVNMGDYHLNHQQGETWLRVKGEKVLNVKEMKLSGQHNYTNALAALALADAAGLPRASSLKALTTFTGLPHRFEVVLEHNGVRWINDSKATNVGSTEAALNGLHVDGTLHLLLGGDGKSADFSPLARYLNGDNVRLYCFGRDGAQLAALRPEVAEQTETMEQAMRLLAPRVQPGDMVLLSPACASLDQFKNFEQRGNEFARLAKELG
Description: as §1

MurF = target: T2, MurF (UniProt P11880)
T2 sequence (whole entry): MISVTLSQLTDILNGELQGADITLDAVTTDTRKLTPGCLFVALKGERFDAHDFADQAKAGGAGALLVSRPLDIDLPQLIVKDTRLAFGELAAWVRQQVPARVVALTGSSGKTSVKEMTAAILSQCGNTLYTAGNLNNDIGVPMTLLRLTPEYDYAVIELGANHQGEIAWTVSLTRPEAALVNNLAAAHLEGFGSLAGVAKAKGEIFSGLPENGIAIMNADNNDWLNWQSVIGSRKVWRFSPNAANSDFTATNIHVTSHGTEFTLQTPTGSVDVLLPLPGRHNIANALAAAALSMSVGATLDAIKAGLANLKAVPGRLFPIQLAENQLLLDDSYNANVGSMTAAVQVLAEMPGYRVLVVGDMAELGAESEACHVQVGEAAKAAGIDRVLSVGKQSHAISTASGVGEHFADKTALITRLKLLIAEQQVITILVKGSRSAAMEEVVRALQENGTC
Description: as §1

RNA polymerase = test system: RNA polymerase
Description: as §1

Sequence of DNA primase (P0ABS7 whole entry): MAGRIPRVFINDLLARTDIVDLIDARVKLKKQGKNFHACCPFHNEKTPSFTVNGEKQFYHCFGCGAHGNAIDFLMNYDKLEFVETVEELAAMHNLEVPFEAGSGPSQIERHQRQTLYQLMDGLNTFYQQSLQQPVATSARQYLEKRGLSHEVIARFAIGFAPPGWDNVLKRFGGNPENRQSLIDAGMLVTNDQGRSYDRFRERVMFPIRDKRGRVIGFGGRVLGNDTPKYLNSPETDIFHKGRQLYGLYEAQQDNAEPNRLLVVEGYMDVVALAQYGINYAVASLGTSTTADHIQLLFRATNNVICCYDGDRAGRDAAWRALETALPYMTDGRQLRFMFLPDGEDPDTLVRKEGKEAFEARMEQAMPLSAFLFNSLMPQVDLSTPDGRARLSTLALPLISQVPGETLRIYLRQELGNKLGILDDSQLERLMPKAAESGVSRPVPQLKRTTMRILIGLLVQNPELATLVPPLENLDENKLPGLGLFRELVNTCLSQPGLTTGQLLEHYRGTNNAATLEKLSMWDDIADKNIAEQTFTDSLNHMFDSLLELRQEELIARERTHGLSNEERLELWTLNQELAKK
Sequence of DNA ligase (B1XA82 whole entry): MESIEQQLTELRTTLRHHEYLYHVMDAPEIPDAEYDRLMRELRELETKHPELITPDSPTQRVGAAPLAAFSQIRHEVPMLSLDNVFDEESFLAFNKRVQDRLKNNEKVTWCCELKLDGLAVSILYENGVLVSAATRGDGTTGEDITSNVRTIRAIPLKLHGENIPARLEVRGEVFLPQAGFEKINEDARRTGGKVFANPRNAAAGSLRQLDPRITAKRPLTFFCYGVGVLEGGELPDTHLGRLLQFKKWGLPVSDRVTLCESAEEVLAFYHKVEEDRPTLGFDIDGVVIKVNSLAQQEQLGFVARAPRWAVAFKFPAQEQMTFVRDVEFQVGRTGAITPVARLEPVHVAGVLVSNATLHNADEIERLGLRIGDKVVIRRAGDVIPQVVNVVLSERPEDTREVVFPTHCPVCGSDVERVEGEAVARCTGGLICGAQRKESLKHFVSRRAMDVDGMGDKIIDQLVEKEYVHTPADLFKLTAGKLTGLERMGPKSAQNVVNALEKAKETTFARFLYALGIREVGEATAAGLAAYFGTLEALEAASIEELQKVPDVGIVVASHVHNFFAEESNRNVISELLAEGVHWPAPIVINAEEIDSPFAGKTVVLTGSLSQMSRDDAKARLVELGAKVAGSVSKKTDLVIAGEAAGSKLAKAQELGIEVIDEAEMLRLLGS
Sequence of Guanlyate kinase (Q0TBG1 whole entry): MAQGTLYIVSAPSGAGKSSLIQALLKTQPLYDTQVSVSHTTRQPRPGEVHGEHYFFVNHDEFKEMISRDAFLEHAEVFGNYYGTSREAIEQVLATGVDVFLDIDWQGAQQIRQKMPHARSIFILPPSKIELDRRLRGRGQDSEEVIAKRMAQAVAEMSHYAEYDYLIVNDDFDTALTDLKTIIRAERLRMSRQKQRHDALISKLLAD
Sequence of DNA polymerase (P10443 whole entry): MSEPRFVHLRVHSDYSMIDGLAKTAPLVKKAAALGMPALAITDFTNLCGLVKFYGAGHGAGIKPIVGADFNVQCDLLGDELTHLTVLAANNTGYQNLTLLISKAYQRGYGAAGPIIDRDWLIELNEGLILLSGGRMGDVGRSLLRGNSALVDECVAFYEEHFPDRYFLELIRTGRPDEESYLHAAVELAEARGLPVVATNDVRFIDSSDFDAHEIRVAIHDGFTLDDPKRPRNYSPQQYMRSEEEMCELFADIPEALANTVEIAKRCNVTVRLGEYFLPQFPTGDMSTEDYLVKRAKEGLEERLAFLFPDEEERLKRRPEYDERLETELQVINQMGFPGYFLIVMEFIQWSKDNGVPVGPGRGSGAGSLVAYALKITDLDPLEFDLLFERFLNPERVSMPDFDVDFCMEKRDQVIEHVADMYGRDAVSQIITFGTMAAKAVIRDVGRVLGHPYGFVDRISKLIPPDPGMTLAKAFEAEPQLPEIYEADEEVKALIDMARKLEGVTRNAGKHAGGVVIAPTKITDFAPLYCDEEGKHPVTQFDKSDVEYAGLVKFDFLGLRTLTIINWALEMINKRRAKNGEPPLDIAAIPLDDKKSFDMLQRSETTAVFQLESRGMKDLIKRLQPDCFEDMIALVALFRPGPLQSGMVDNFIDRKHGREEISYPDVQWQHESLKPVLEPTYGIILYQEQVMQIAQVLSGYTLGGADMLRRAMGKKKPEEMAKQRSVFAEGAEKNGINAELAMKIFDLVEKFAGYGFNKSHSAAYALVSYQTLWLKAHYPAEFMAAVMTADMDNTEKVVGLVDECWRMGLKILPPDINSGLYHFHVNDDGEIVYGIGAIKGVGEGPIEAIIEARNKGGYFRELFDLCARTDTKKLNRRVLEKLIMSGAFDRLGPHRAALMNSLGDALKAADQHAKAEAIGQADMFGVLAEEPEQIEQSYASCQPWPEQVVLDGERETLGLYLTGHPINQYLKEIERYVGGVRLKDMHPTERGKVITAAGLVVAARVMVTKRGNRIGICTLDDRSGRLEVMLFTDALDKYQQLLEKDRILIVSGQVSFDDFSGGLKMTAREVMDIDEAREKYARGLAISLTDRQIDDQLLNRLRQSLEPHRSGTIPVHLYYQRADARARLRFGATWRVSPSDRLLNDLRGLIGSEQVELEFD
Sequence of DNA helicase (P0ACB1 whole entry): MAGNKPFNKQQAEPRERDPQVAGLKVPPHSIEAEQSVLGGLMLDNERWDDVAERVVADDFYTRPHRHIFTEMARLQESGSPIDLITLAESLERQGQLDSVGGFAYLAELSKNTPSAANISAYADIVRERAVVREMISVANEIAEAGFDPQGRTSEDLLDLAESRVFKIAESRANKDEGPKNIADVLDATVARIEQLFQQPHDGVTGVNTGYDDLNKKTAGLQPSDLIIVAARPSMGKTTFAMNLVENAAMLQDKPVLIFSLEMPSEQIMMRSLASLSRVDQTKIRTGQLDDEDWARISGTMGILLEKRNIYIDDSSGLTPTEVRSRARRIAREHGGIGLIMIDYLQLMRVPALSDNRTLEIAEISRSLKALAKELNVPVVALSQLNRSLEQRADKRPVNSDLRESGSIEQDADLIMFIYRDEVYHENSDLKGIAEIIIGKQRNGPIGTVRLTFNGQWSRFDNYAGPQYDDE
Sequence of MurA (Q3YX52 whole entry): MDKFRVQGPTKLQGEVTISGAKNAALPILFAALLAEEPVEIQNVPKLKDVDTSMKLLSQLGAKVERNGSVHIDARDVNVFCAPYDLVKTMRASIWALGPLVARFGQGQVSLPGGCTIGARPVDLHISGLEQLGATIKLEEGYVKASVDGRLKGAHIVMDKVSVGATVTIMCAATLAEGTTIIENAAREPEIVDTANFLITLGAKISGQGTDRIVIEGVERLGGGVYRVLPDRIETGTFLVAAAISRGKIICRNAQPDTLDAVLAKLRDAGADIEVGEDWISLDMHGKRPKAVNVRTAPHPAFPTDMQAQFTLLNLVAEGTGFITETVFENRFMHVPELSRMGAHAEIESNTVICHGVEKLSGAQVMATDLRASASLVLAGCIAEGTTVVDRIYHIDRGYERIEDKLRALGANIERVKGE
Sequence of GlmU (A7ZTU1 whole entry, looked up): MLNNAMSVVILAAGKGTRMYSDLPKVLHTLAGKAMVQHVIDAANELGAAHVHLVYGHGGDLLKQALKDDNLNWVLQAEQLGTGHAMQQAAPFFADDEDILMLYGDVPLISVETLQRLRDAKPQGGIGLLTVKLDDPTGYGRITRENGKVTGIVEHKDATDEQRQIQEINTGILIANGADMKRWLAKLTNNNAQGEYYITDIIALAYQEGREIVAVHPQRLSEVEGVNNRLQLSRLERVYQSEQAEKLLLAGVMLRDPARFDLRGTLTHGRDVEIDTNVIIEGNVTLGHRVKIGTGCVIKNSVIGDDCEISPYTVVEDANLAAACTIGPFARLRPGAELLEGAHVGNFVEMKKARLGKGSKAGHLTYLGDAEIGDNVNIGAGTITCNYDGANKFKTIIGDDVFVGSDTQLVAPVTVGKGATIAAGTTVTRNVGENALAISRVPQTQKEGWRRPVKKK

Row | SMILES | relative enzymatic activity (DNA gyrase) | relative enzymatic activity (DNA helicase) | relative enzymatic activity (DNA ligase) | relative enzymatic activity (DNA polymerase) | relative enzymatic activity (DNA primase) | relative enzymatic activity (GlmU) | relative enzymatic activity (Guanlyate kinase) | relative enzymatic activity (MurA) | relative enzymatic activity (MurD) | relative enzymatic activity (MurF) | relative enzymatic activity (RNA polymerase)
1 | Cc1cc(C(C)(C)CC(C)(C)C)ccc1OCCOCC[N+](C)(C)Cc1ccccc1.[Cl-] | 0.0681 ± 0.096 | 0.0148 ± 0.0016 | 1.09 ± 0.19 | 0.247 ± 0.011 | 0.55 ± 0.034 | 0.409 ± 0.4 | 0.428 ± 0.034 | 0.0365 ± 0.0028 | 0.0983 ± 0.021 | 0.477 ± 0.33 | 0.664 ± 0.036
2 | CC(NCCCc1cccc(C(F)(F)F)c1)c1cccc2ccccc12.Cl (stereo unspecified) | 1.09 ± 0.12 | 0.434 ± 0.07 | 1.1 ± 0.31 | 1.18 ± 0.25 | 0.676 ± 0.16 | 1.08 ± 0.17 | 1.01 ± 0.032 | 0.749 ± 0.32 | 0.58 ± 0.37 | 0.953 ± 0.19 | 0.817 ± 0.077
3 | CO/N=C1\CN(c2nc3c(cc2F)c(=O)c(C(=O)O)cn3C2CC2)C[C@@H]1CN | 0.0916 ± 0.13 | 0.4747 ± 0.0033 | 0.891 ± 0.14 | 0.53 ± 0.72 | 0.751 ± 0.05 | 0.979 ± 0.019 | 0.738 ± 0.26 | 0.631 ± 0.21 | 0.572 ± 0.38 | 0.964 ± 0.17 | 0.807 ± 0.074
4 | CN1CCN(c2cc3c(cc2F)c(=O)c(C(=O)O)cn3-c2ccc(F)cc2)CC1.Cl | 0.0325 ± 0.046 | 0.445 ± 0.075 | 1.46 ± 0.11 | 1.3 ± 0.33 | 0.681 ± 0.17 | 0.957 ± 0.011 | 0.9286 ± 0.0092 | 0.593 ± 0.055 | 0.566 ± 0.37 | 0.959 ± 0.17 | 0.929 ± 0.056
5 | N[C@@H]1CC[C@@H](c2ccc(Cl)c(Cl)c2)c2ccccc21 | 0.381 ± 0.18 | 0.0688 ± 0.0028 | 0.842 ± 0.083 | 0.507 ± 0.72 | 0.749 ± 0.027 | 0.646 ± 0.059 | 0.924 ± 0.13 | 0.622 ± 0.57 | 0.378 ± 0.23 | 1.02 ± 0.22 | 0.905 ± 0.019
6 | CN(C)CCC=C1c2ccccc2COc2ccc(CC(=O)O)cc21.Cl | 0.496 ± 0.7 | 0.368 ± 0.047 | 0.922 ± 0.04 | 1.08 ± 0.18 | 0.755 ± 0.041 | 0.899 ± 0.041 | 0.935 ± 0.11 | 0.616 ± 0.29 | 0.566 ± 0.38 | 1.1 ± 0.024 | 0.7995 ± 0.0059
7 | O=C1C=CC(=O)N1 | 0.511 ± 0.14 | 0.616 ± 0.23 | 0.848 ± 0.071 | 1 ± 0.3 | 0.801 ± 0.014 | 0.973 ± 0.066 | 0.814 ± 0.18 | 0.171 ± 0.052 | 0.533 ± 0.5 | 0.951 ± 0.22 | 0.83 ± 0.2
8 | CC(C)[C@@H](CC[C@@H](C)[C@H]1CC[C@H]2[C@@H]3[C@H](O)C[C@H]4C[C@@H](NCCCNCCCCNCCCN)CC[C@]4(C)[C@H]3CC[C@]12C)OS(=O)(=O)O | 1.18 ± 0.2 | 0.0588 ± 0.066 | 0.674 ± 0.096 | 0.126 ± 0.02 | 0.419 ± 0.016 | 0.813 ± 0.091 | 0.334 ± 0.028 | 0.187 ± 0.029 | 0.59 ± 0.41 | 1.03 ± 0.027 | 0.146 ± 0.0049
9 | CCC1OC(=O)C(C)C(OC2CC(C)(OC)C(O)C(C)O2)C(C)C(OC2OC(C)CC(N(C)C)C2O)C(C)(O)CC(C)CN(C)C(C)C(O)C1(C)O (stereo unspecified) | 1.09 ± 0.048 | 0.601 ± 0.15 | 1.06 ± 0.2 | 1.11 ± 0.15 | 0.712 ± 0.2 | 1.09 ± 0.14 | 1.04 ± 0.034 | 0.766 ± 0.061 | 0.572 ± 0.39 | 0.964 ± 0.17 | 0.843 ± 0.027
10 | C=C1c2cccc(O)c2C(=O)C2=C(O)C3(O)C(=O)C(C(N)=O)=C(O)C(N(C)C)C3C(O)C12.Cl (stereo unspecified) | 0.0714 ± 0.1 | 0.143 ± 0.031 | 0.963 ± 0.19 | 0.187 ± 0.022 | 0.399 ± 0.077 | 1 ± 0.011 | 0.376 ± 0.018 | 0.0701 ± 0.026 | 0.62 ± 0.43 | 0.937 ± 0.28 | 0.052 ± 0.025
11 | CCCCCCCCCCCCC[N+](C)(C)Cc1ccccc1.O.[Cl-] | 0.0515 ± 0.073 | 0.0193 ± 0.00021 | 0.811 ± 0.32 | 0.208 ± 0.0053 | 0.482 ± 0.019 | 0.157 ± 0.036 | 0.171 ± 0.062 | 0.051 ± 0.015 | 0.115 ± 0.035 | 0.102 ± 0.021 | 0.32 ± 0.068
12 | CC(C)(ON=C(C(=O)NC1C(=O)N2C(C(=O)[O-])=C(C[n+]3ccccc3)CSC12)c1csc(N)n1)C(=O)O (stereo unspecified) | 0.0358 ± 0.051 | 0.494 ± 0.12 | 1.08 ± 0.29 | 0.444 ± 0.021 | 0.593 ± 0.11 | 0.79 ± 0.019 | 0.876 ± 0.015 | 0.0456 ± 0.016 | 0.548 ± 0.37 | 0.924 ± 0.15 | 0.137 ± 0.0022
13 | CC1CCC2(C)C(C=O)=CCCC2C1(C)CC1OC(O)C(=O)C12CO2 (stereo unspecified) | 0.075 ± 0.11 | 0.688 ± 0.45 | 1.12 ± 0.035 | 1.15 ± 0.2 | 0.89 ± 0.017 | 1.008 ± 0.0078 | 0.956 ± 0.024 | 0.662 ± 0.12 | 0.612 ± 0.41 | 0.577 ± 0.81 | 1.06 ± 0.13
14 | O=C(O)c1cn(C2CC2)c2cc(N3CCNCC3)c(F)cc2c1=O | 0.0423 ± 0.06 | 0.645 ± 0.22 | – | 0.688 ± 0.4 | 0.687 ± 0.18 | 1.09 ± 0.16 | 0.932 ± 0.065 | 0.705 ± 0.28 | 0.576 ± 0.41 | 0.991 ± 0.21 | 0.771 ± 0.006
15 | CCn1nc(C(=O)O)c(=O)c2cc3c(cc21)OCO3 | 0.136 ± 0.013 | 0.479 ± 0.042 | 1.093 ± 0.01 | 1.29 ± 0.3 | 0.744 ± 0.21 | 0.99 ± 0.077 | 1.013 ± 0.0046 | 0.762 ± 0.17 | 0.61 ± 0.41 | 0.86 ± 0.028 | 0.929 ± 0.051
16 | CCN1CCN(C(=O)NC(C(=O)NC2C(=O)N3C(C(=O)O)=C(CSc4nnnn4C)CSC23)c2ccc(O)cc2)C(=O)C1=O (stereo unspecified) | 0.414 ± 0.27 | 0.636 ± 0.11 | 1.35 ± 0.11 | 1.23 ± 0.34 | 0.673 ± 0.16 | 1.09 ± 0.17 | 0.828 ± 0.076 | 0.0994 ± 0.0088 | 0.546 ± 0.35 | 0.965 ± 0.23 | 0.96 ± 0.2
17 | COc1ccc2c(c1OC)C(=O)OC2C1c2c(cc3c(c2OC)OCO3)CCN1C.Cl (stereo unspecified) | 0.0862 ± 0.019 | 0.249 ± 0.016 | 1.11 ± 0.17 | 1.36 ± 0.47 | 0.947 ± 0.42 | 1.123 ± 0.0013 | 1.12 ± 0.066 | 0.417 ± 0.096 | 0.684 ± 0.53 | 0.967 ± 0.19 | 0.914 ± 0.045

From the supplement of paper PMC9446081
